Screening results (PubChem BioAssay)
An excerpt weighted towards active compounds, which were near 11% of everything screened.
IMPase Li inh = cell-permeable IMPase inhibitors with lithium potentiation; Potency, µM (series often up to 59.4 µM), most hits filed as inhibitors; AID 1457; 210,000 tested, 0.35% active; CHO-M1 cells, IP1 TR-FRET (IP-One), carbachol + lithium; active = well fitted inhibition curve with a large enough effect; inconclusive = small, poorly fitted or top-dose-only effect; inactive = no such curve, though single readings can be large or run the other way;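 also: IP1 builds up when IMPase is blocked and the TR-FRET signal falls; nearly all actives have a fitted effect of over 50% in size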
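Readout is a homogeneous TR-FRET IP1 immunoassay (Ex 320, Em 665 and 620), where raised cytosolic IP1 lowers signal. Cells were CHO-M1 treated 30 min at 37C with test compounds plus a little lithium; AC50 values came from Hill-equation fitting.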
HPGD inh = inhibitors of human 15-hydroxyprostaglandin dehydrogenase (HPGD); Potency, µM, actives largely listed as inhibitors; 150,000 tested, 4.3% active; purified HPGD, NADH fluorescence kinetic, PGE2 substrate; P15428
Target sequence (P15428 whole entry, looked up): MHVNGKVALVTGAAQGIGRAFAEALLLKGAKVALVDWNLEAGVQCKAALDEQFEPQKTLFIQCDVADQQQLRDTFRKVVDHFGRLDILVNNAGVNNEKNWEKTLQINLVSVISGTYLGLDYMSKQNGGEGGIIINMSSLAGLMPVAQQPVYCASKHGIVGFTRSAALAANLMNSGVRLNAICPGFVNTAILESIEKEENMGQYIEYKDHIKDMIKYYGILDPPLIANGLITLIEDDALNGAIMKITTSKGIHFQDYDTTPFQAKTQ
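NADH formation kinetics: reaction with 30 uM PGE2 and 1 mM NAD+ (final), 20 nM enzyme, Tris-HCl pH 8 with Tween 20, after 15 min compound preincubation at room temperature. Fluorescence change, last versus first of five reads.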
IMPase cell inh = membrane-permeable compound that blocks inositol monophosphatase. CHO-M1 cells, IP1 accumulation, HTRF TR-FRET ratio. inhibition (IP1 accumulation), % at 46.1 µM. 120,000 tested, under 10 active. AID 901; active = well fitted curve in the direction sought with a large enough effect in the signal ratio, not every such curve was filed as active; inconclusive = small, poorly fitted or top-dose-only effect, or a change in a side signal; inactive = no such curve, though single readings can be large or run the other way; the % refers to the signal ratio;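 also: cells stimulated with carbachol in lithium chloride buffer; higher means more IMPase inhibition seen as more IP1 and lower FRET ratio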
Target sequence (P97697 whole entry, looked up): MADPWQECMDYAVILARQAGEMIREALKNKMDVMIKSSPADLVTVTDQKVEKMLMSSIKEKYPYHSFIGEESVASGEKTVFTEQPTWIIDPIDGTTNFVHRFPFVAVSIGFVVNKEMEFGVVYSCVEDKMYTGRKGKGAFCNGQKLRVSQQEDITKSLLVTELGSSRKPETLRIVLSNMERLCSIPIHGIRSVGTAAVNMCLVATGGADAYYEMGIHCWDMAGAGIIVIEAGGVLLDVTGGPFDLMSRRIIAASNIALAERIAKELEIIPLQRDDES
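Cellular IMPase inhibition is scored as a rise in cytosolic IP1, detected by competitive TR-FRET between d2-labelled IP1 and a europium anti-IP1 antibody. M1-expressing CHO cells were stimulated with carbachol for 30 min at 37C, with lithium (50 mM LiCl) present in the buffer.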
ALDH1A1 inh = blocks purified human ALDH1A1 activity | P00352 | Purified ALDH1A1, NADH fluorescence, propionaldehyde substrate | Potency, µM (doses to about 75.3 µM), most hits filed as inhibitors | 220,000 tested, 7.3% active
PNC assembly inh = inhibitors of perinucleolar compartment assembly | PC3M PTB-GFP, PNC prevalence imaging, 16 h; active compounds read low | activity change (PNC), negative = inhibition, % at 10 µM | 140,000 tested, 3.1% active | AID 2417;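 active = readout at or below -70, meaning at least 70% loss of cells showing the perinucleolar compartment, a nuclear body marking cancer cells; inconclusive = readout between -30 and a set limit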
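Compounds are pinned in duplicate onto adhered PC3M cells stably expressing GFP-tagged PTB and incubated 16 h at 37 C. Cells are then fixed, nuclei stained with Hoechst, and PNC-positive cells counted.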
A number is an active result; – = inactive; ? = inconclusive; · = not tested or not shown; [ ] = another dose, or the depositor's remark. Unless noted, calls follow the shape of the dose curve; as a rule, active = well fitted inhibition curve with a large enough effect (not every such curve was filed as active); inconclusive = small, poorly fitted or top-dose-only effect, or another doubt; inactive = no such curve, though single readings can be large or run the other way.

SMILES | IMPase Li inh | HPGD inh | IMPase cell inh | ALDH1A1 inh | PNC assembly inh
CC1=C/C(=C\c2ccc(Br)o2)C(=O)O1 | – | – | – | – | ?
Cc1sc2nc(C3CC3)nc(SCC(=O)N3CCCc4ccccc43)c2c1C | – | – | · | ? | –
O=C(CSc1ccccn1)Nc1ccc2c(c1)C(=O)c1ccccc1C2=O | – | – | · | 25µM | –
O=C(c1ccc(NC(=S)NCc2ccc(Cl)cc2)cc1)N1CCCCC1 | – | · | · | ? | ·
OB(O)c1ccc(B(O)O)cc1 | – | – | · | – | ·
N#Cc1c(-c2c(Cl)cccc2Cl)noc1/C=C/Nc1ccc(C(=O)O)cc1 | – | · | · | 3.5µM | ·
Cc1cc(C)cc(C(=O)/C=C2\NC(=O)CS2)c1 | – | ? | – | – | –
O=C(O)CC(CC(=O)O)C(=O)O | – | – | · | –[13.5 µM] | ·
Cc1ccc(NC(=O)Cn2nc(C)c(S(=O)(=O)N(C)C)c2C)cc1C | – | · | · | – | ·
O=C(O)C(Cc1c[nH]c2ccccc12)NS(=O)(=O)c1cccc2nsnc12 (configuration not stated) | – | – | – | – | ?
COc1ccc(NC(=O)CSC2=NCCN2)cc1 | – | · | · | – | ·
COc1cc(C)c(S(=O)(=O)N2CCOCC2)cc1C | – | – | – | – | -100.0
O=C(COC(=O)Cc1ccsc1)NCC1CCCCC1 | – | – | – | ? | -90
COc1ccccc1Cn1nnc2c(=O)[nH]c(C3CCN(C(=O)c4ccccc4Cl)CC3)nc21 | – | 14µM | – | ? | –
O=C(CCCC(=O)N1CCN(c2ccc([N+](=O)[O-])cc2)CC1)c1ccccc1 | – | – | · | 28µM | –
Cc1ccc(C(C#N)N2CCOCC2)cc1 (configuration not stated) | – | – | – | – | –
CC(=O)N[C@H](Cc1ccc(O)cc1)C(=O)O | – | – | · | –[13.5 µM] | ·
COc1ccccc1NS(=O)(=O)c1cc(NC(=O)/C=C/c2cccs2)ccc1N1CCOCC1 | – | ? | · | ? | –
COc1cc2c(cc1NC(=O)C(C)Oc1ccc(Cl)cc1Cl)oc1ccccc12 (configuration not stated) | · | · | – | · | ·
CCCOc1ccc(N2C(=O)CC(N3CCN(CCN=CC4=C(O)CC(C)(C)CC4=O)CC3)C2=O)cc1 (configuration not stated) | – | · | · | ? | ·
O=C(c1cccc(F)c1)N1CCC2(CC1)CCN(c1ccncc1)CC2 | – | – | · | – | ·
Cc1cc(C)n(-c2nnc(Cl)c3ccccc23)n1 | – | · | · | 3.5µM | ·
CC1CC(C)CN(C(=O)c2cc3c(s2)CCC3)C1 (configuration not stated) | – | 12.6µM | – | ? | –
O=c1nc(-c2ccccc2)c2ccccc2[nH]1 | – | ? | – | ? | –
COc1ccccc1CNC(=O)Nc1cccs1 | – | 22µM | – | ? | –
SMILES | IMPase Li inh | HPGD inh | IMPase cell inh | ALDH1A1 inh | PNC assembly inh
Cc1ccc(C(=O)CSc2n[nH]c(-c3ccco3)n2)cc1C | – | 5µM | – | ? | –
COc1ccc(NC(=O)N2CCC(O)(c3cccnc3)CC2)c(OC)c1 | – | – | – | – | -82
Cc1cccc(NC(=O)/C(C#N)=C\c2cccnc2)c1 | – | – | – | – | –
CCC(C)n1c(SCc2ccc([N+](=O)[O-])cc2)nc2ccsc2c1=O (configuration not stated) | – | – | – | – | -119.3
COc1ccc(-c2ccc(/C=N/NC(=O)c3cccnc3)o2)c([N+](=O)[O-])c1 | – | – | · | – | –
CC(=O)Nc1nc(=S)ss1 | – | 25.1µM | – | 3.16µM | –
COCCCNC(=O)CN(c1cc(Cl)cc(Cl)c1)S(C)(=O)=O | – | – | – | – | -100.0
Cc1nc(NC(=S)NC(=O)c2cccs2)sc1C(=O)N(C)C | – | 22µM | – | 4.5µM | –
CCOc1cc(N2CCOCC2)c(OCC)cc1NC(C)C(=O)N1CCN(CC)CC1 (configuration not stated) | – | · | · | 22µM | ·
O=C1C(Nc2ccccc2)=CC(=O)c2ncccc21 | – | · | · | 16µM | ·
CCOC(=O)c1sc2nc(C3CC3)cc(-c3ccc(F)cc3)c2c1N | 11µM | ? | – | – | –
CC(=O)N(Cc1cc2ccc(C)c(C)c2n2nnnc12)C1CCCC1 | – | – | – | ? | –
COc1ccccc1C1CN(c2ccc(F)cc2F)N=C1c1cccs1 (configuration not stated) | 14µM | ? | – | ? | -94
C=CCNC(=O)CC(=O)N/N=C/c1cccc(C)c1 | – | – | · | – | –
CC1CCN(C(=O)c2ccc(N(C)S(C)(=O)=O)cc2)CC1 | – | 14.1µM | – | – | ?
CN1C(C(=O)c2ccccc2)=C(OC(=O)c2ccc(Br)cc2)c2ccccc2S1(=O)=O | · | · | – | · | ·
COCCn1nnnc1C(c1cc2cc(C)ccc2[nH]c1=O)N1CCc2ccccc21 (configuration not stated) | – | – | – | 3.2µM | –
Cc1[nH]n(C(N)=S)c(=O)c1N=Nc1ccc2ccccc2c1 | – | · | · | 7.94µM | ·
CC(OCC(O)CN(C)Cc1nc2ccccc2c(=O)[nH]1)c1ccc(Cl)cc1 (configuration not stated) | – | · | · | – | ·
Cc1cc(C(=O)COC(=O)c2cc(O)c3ccccc3c2O)c(C)n1CC1CCCO1 (configuration not stated) | – | · | · | 28µM | ·
COC(=O)C1=C(C(=O)OC)[C@@H]2N(Cc3ccccc3)c3ccccc3[C@@]23C[C@@H](C(=O)OC)N(C(=O)c2ccco2)C3=N1 | – | – | · | –[13.5 µM] | ·
CCN1CCCc2cc(CN(CCN3CCOCC3)C(=S)Nc3ccc(OC)c(Cl)c3)ccc21 | – | · | · | 17.8µM | ·
Cn1cccc1-c1cc(C(=O)N2CCc3c([nH]c4ccccc34)C2c2ccccn2)[nH]n1 (configuration not stated) | – | · | · | 13µM | ·
O=C(Nc1ccccc1C(=O)O)/C(=C/c1ccc([N+](=O)[O-])cc1)NC(=O)c1ccc(Br)o1 | – | · | · | 10µM | ·
CC(C)c1ccc(Oc2cccc(C(=O)/C(C#N)=C/N(C)C)c2)cc1 | – | 15.8µM | – | – | –
SMILES | IMPase Li inh | HPGD inh | IMPase cell inh | ALDH1A1 inh | PNC assembly inh
O=C(c1ccc(F)cc1)C1CCN(CCn2c(=S)[nH]c3ccccc3c2=O)CC1 | – | 14.1µM | – | – | ·
N#C/C(=C/c1ccc(N2CCCCC2)o1)c1cccc(F)c1 | – | ? | – | ? | –
COc1ccc(S(=O)(=O)Nc2ccc(S(=O)(=O)N3CCCCC3)cc2)cc1 | – | – | – | 0.35µM | –
CCO[C@H]1OC(C(=O)N2CCN(Cc3ccccc3)CC2)=C[C@@H](c2ccccc2)[C@@H]1CCCO | – | · | · | – | ·
CCCn1c(-c2ccc(F)cc2)nc2c(N3CCC(N(C)C)C3)nc(C)nc21 (configuration not stated) | – | ? | · | ? | ·
O=C(CCN1C(=O)C2C3C=CC(C3)C2C1=O)NCCc1ccccc1 (configuration not stated) | – | – | – | ? | -93.1
C[n+]1cc[nH]c1SCC(=O)c1ccc(Cl)cc1 | – | · | · | 18.9µM | ·
CN(Cc1cc(Br)cc(Br)c1O)Cc1c(O)ccc2ccccc12 | – | – | · | –[13.5 µM] | ·
Cn1c(=O)c(=O)n(C)c2cc(NC(=O)c3cccc(F)c3)c(Cl)cc21 | · | · | – | · | ·
O=C(Nc1nccs1)c1cnccn1 | – | – | – | – | -100
COc1ccc(C(=O)/C=C\N2CCOCC2)cc1 | – | – | – | 8.9µM | ?
